# Records with an inconclusive call do not appear. Values without a mark were called inactive. The call rests on the fitted dose curve; in most records, active means well fitted cell-killing curve with a large enough effect in the repeat runs; inconclusive means weak or mixed curves, or effect the other way; inactive means no such curve, though single readings can be large or run the other way.
# Assay: qHTS assay to identify small molecule antagonists of the retinoid-related orphan receptor gamma (ROR-gamma) signaling pathway - cell viability counter screen (AID 1159520); further: nearly all actives have a fitted effect of over 50% in size
# Conditions: Tet-on RORgamma CHO cells viability, ATP luminescence, 16 h; series mostly up to 92.4 µM; activity, negative = cytotoxicity: at the top concentration
# Text: U.S. Tox21 Program National Center for Advancing Translational Sciences [NCATS] NIH Chemical Genomics Center [NCGC] U.S. Environmental Protection Agency [EPA] National Institutes of Environmental Health Sciences [NIEHS] National Toxicology Program [NTP] U.S. Food and Drug Administration [FDA] Tox21 Assay Overview: Nuclear steroid hormone receptors are involved in many biological processes including inflammatory responses, cell proliferation, and apoptosis. Environmental factors or compounds disrupting these nuclear receptor pathways and gene expression may promote susceptibility to immunotoxicants and autoimmune diseases. One important group of these expression factors are the retinoid-related orphan receptors. To assess compounds that may interfere with the retinoid-related orphan receptor gamma (ROR-gamma) transcription factor, a cell-based luciferase assay was used. The CHO cell-based assay utilizes a TET-inducible ROR expression factor and ROR response element-LUC reporter gene. Reporter gene activity was induced using Doxycycline Hyclate and measured after 16 hr incubation. Tet-on ROR gamma CHO cells were used to screen against the Tox21 10K compound library for cytotoxicity by measuring the viability of the cells based on the quantitation of the ATP.
# Tox21 Assay Protocol Summary: Tet-on ROR gamma CHO cells were dispensed at 1,000 cells in 4 uL of culture medium per well into white wall/solid bottom 1536-well plates using a Multidrop Combi (Thermo Scientific, Waltham, MA) dispenser. Following incubation at 37 C and 5% CO2 for 4 hr, 23 nL of compounds dissolved in DMSO, positive controls or DMSO only were transferred by a Pintool station (Kalypsys, San Diego, CA) and after 2 hr incubation at 37 C, one ul of 1 uM (final concentration) of Doxycycline Hyclate was added to all the wells by using a Flying Reagent Dispenser (FRD) (Aurora Discovery, San Diego, CA). After 16 hr incubation at 37 C and 5% CO2, 5 uL of CellTiter-Glo reagent (Promega Corporation, Madison, WI) was added to each assay plate using FRD. After 30 min incubation at room temperature, luminescence was quantified on a ViewLux plate reader (Perkin Elmer, Waltham, MA).
# On the % scale 0 is the no-effect control and ±100 the full control effect.
row,SMILES,"activity, negative = cytotoxicity"
1,Nc1ccn(C2CO[C@H](CO)O2)c(=O)n1 (stereo not given in full),1.52% [at 42.5 µM]
2,CC(C)(O)Cc1ccccc1,10.2%
3,CC(C)N1C(=O)c2ccccc2C1=O,12.2%
4,COc1cc(CCC(C)=O)ccc1O,-8.89%
5,CCCCCCCCCCCCCCC,0.271%
6,CC(=O)N[C@@H](CCC(N)=O)C(=O)O,0.625% [at 42.5 µM]
7,C=C(C)C(=O)NCCC[N+](C)(C)C,0.815%
8,CCN(CC)S(=O)(=O)c1ccc(C(=O)O)cc1,0.845% [at 42.5 µM]
9,Cc1onc(-c2ccccc2)c1-c1ccc(S(N)(=O)=O)cc1,0.878% [at 42.5 µM]
10,O=C1OC(=O)c2cc([N+](=O)[O-])ccc21,-10.3%
11,NC(=O)c1ncn([C@@H]2O[C@H](CO)[C@@H](O)[C@H]2O)c1N,3.35% [at 42.5 µM]
12,CCCCCC[C@@H](CCC)C(=O)O,-0.482% [at 42.5 µM]
13,C=C(C)[C@@H]1CCC2=CC(=O)C[C@@H](C)[C@]2(C)C1,3.94%
14,O=C(O)CCNC(=O)c1ccc(N=Nc2ccc(O)c(C(=O)O)c2)cc1,3.09% [at 42.5 µM]
15,Cc1ccc(N)cc1[N+](=O)[O-],-15.8%
16,c1cc(CN2CCCCC2)cc(OCCCNc2nc3ccccc3s2)c1,-6.52% [at 42.5 µM]
17,CO[Si](OC)(OC)OC,0.173%
18,C/C=C1\C(=O)C[C@H]2[C@@H]3CCC4=CC(=O)CC[C@]4(C)[C@H]3CC[C@]12C,-14.2% [at 42.5 µM]
19,CCO[Si](C)(OCC)OCC,-0.147%
20,CCC(C)OC(=O)N1CCCCC1CCO (stereo not given),11.9%

row,SMILES,"activity, negative = cytotoxicity"
1,Cc1nccn1CC1CCc2c(c3ccccc3n2C)C1=O (stereo not given),-1.35% [at 42.5 µM]
2,CCCc1ccccc1O,-12.2%
3,CC(C)(C)CC(C)(C)N,-5.09%
4,C=C(C)C(=O)OCCC(C)OC(=O)C(=C)C (stereo not given),-17.7%
5,CC(C)=CCC/C(C)=C/C(=O)O,-0.2%
6,C[C@H]1O[C@@H](n2cc(F)c(=O)[nH]c2=O)[C@H](O)[C@@H]1O,4.42% [at 42.5 µM]
7,CC1=CC(=O)CCC1,0.805%
8,CC(=O)OC(C)(C)C,-0.626%
9,NCCNC(=O)c1ccc(Cl)cn1,7.39% [at 42.5 µM]
10,COCc1ccc(COC)cc1,5.9%
11,OC1OC[C@@H](O)[C@H](O)[C@H]1O (stereo not given in full),2.65%
12,CCCOCC(C)OCC(C)O (stereo not given),-0.311%
13,CCCCCCCCCCCCCCCCCCOCC(O)CO (stereo not given),-4.33% [at 42.5 µM]
14,CC(=O)NC(Cc1ccccc1)C(=O)O (stereo not given),-1.89% [at 42.5 µM]
15,OCCCCCCO,3.44%
16,CC(C)(C)N(CCO)CCO,2.7%
17,CC12CCC(CC1=O)C2(C)C (stereo not given),0.0313%
18,O=C1CC2(CCCC2)CC(=O)N1,1.05% [at 42.5 µM]
19,CCN1CCCC1CNC(=O)c1cc(S(N)(=O)=O)ccc1OC (stereo not given),-12.9%
20,COC(=O)CCCCCCCCC(=O)OC,-14%

# Source: PubChem BioAssay (Tox21)
